From PubChem BioAssay (Tox21)
Inconclusive results are not listed. Active and inactive are the calls of the source. Unless noted, calls follow the shape of the full dose curve.

Columns and labels:
[1] = Nuclear factor erythroid 2-related factor 2/antioxidant responsive element (Nrf2/ARE) small molecule agonists: qHTS cell viability counter screen in human keratinocytes (AID 1919968; active = well fitted curve in the direction sought with a large enough effect in the repeat runs; an effect the other way counts as inactive or inconclusive; also: nearly all actives have a fitted effect of over 55% in size)
In short: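 Stably transfected HaCaT (KeratinoSens), 1,500/well. Test agents in DMSO were applied for 23 h, 37 C/5% CO2. CellTiter-Fluor was incubated 1 h before the fluorescence read.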

[2] = Nuclear factor erythroid 2-related factor 2/antioxidant responsive element (Nrf2/ARE) small molecule agonists: luciferase reporter gene qHTS assay in human keratinocytes (AID 1919969); also: nearly all actives have a fitted effect of over 35% in size
[3] = biological target: Gonadotropin-releasing hormone receptor (Homo sapiens) (UniProt P30968); assay: Human gonadotropin-releasing hormone receptor (GnRHR) small molecule agonists, calcium flux assay in GnRHR-HEK293 cells (AID 1920063); also: nearly all actives have a fitted effect of over 35% in size
In short: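 Stable human GnRHR HEK293 line. 18 h plating, then calcium dye for 1 h at 37 C. Agonist-mode compound addition from DMSO stocks; fluorescence monitored 3 min.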

[4] = biological target: KiSS-1 receptor (Homo sapiens) (UniProt Q969F8); assay: Human kisspeptin (KISS1R) small molecule agonists, calcium flux assay in KISS1R-HEK293 cells (AID 1920064; active = well fitted curve in the direction sought with a large enough effect in the repeat runs; an effect the other way counts as inactive or inconclusive)
In short: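 After overnight (18 h) culture at 37 C/5% CO2, human KISS1R-HEK293 cells received calcium dye for 1 h, then test compound; emission at 540 nm (excitation 480 nm) was tracked for 3 min.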

[5] = G protein-coupled receptor (GPCR) small molecule agonists, calcium flux assay: HEK293 wild type cell line counter screen (AID 1920065)
In short: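 Following 18 h incubation at 37 C/5% CO2, plates got calcium dye for 1 h; compounds, ATP or DMSO were then pinned in and fluorescence followed kinetically (480/540 nm).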

[6] = p53 small molecule agonists, cell-based qHTS assay with human liver microsomes (AID 1963577);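 also: p53 response element beta-lactamase reporter cells with liver microsomes plus NADPH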
In short: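 In this qHTS, p53 response-element beta-lactamase cells receive test compound together with a microsome/NADPH activating system (0.5 mg/mL final each) and are incubated 16 h at 37 C before LiveBLAzer fluorescence detection.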

[7] = p53 small molecule agonists, cell-based qHTS assay with rat liver microsomes (AID 1963578)
In short: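 Agonist mode in p53RE-bla reporter cells, with compounds co-incubated 16 h at 37 C alongside 0.5 mg/mL rat liver microsomes and 0.5 mg/mL NADPH (final), followed by a 2 h LiveBLAzer detection step.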

[8] = p53 small molecule agonists, cell-based qHTS assay with human liver microsomes: qHTS cell viability counter screen (AID 1963579); also: nearly all actives have a fitted effect of over 45% in size
In short: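 Metabolically activated exposure: compounds, human liver microsomes and NADPH (0.5 mg/mL final apiece) were added to p53RE-bla cells seeded 5 h earlier, left 16 h at 37 C, and then assessed for viability by CellTiter-Glo luminescence.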

[9] = p53 small molecule agonists, cell-based qHTS assay with rat liver microsomes: qHTS cell viability counter screen (AID 1963580); also: nearly all actives have a fitted effect of over 45% in size
In short: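 Counter screen for cytotoxicity under metabolic activation: rat liver microsomes and NADPH, 0.5 mg/mL final each, added with compounds to p53RE-bla HCT-116 cells; 16 h at 37 C, then ATP luminescence read.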

[10] = p53 small molecule agonists, cell-based qHTS assay: qHTS cell viability counter screen (AID 1963581); also: nearly all actives have a fitted effect of over 45% in size
In short: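 qHTS counter screen: 16 h compound exposure at 37 C of p53RE-bla HCT-116 cells (4,000 per well, seeded 5 h prior), cell viability by ATP luminescence.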

[11] = p53 small molecule agonists, cell-based qHTS assay (AID 1963582; active = well fitted activation curve with a large enough effect in the signal ratio in the repeat runs, not every such curve was filed as active; the % refers to the signal ratio)
In short: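 Measured: fluorescence from cleaved LiveBLAzer substrate. System: p53RE-bla cells, 16 h compound treatment at 37 C, 2 h substrate step at room temperature.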

[12] = biological target: 5-hydroxytryptamine receptor 2A (Homo sapiens) (UniProt P28223); assay: 5-hydroxytryptamine receptor 2A (HTR2A) small molecule antagonists, cell-based qHTS assay (AID 1963586); also: nearly all actives have a fitted effect of over 45% in size
In short: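 CHO cells stably expressing human HTR2A were plated for 18 h at 37 C, then loaded with calcium dye for 1 h. Compounds were preincubated 5 min at room temperature before DOI (4 nM solution) was added. Kinetic fluorescence was read for 3 min.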

[13] = biological target: 5-hydroxytryptamine receptor 2A (Homo sapiens) (UniProt P28223); assay: 5-hydroxytryptamine receptor 2A (HTR2A) small molecule agonists, cell-based qHTS assay (AID 1963587); also: nearly all actives have a fitted effect of over 30% in size
In short: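 HTR2A-CHO cells, plated 18 h at 37 C/5% CO2, dye-loaded 1 h at 37 C; compounds in DMSO added by pin tool (agonist mode). Intracellular calcium flux read as kinetic fluorescence on FDSS over 2 min at 1 s intervals.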

[14] = biological target: Muscarinic acetylcholine receptor M1 (Homo sapiens) (UniProt P11229); assay: Cholinergic receptor muscarinic 1 (CHRM1) small molecule antagonists, cell-based qHTS assay (AID 1963588); also: nearly all actives have a fitted effect of over 40% in size
In short: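 Compounds were tested at 15 concentrations in three independent runs. Dye-loaded CHRM1-CHO cells were exposed 5 min at room temperature before stimulation by acetylcholine added at 50nM. Intracellular calcium was read kinetically on FDSS for 3 min.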

[15] = biological target: Muscarinic acetylcholine receptor M1 (Homo sapiens) (UniProt P11229); assay: Cholinergic receptor muscarinic 1 (CHRM1) small molecule agonists, cell-based qHTS assay (AID 1963589); also: nearly all actives have a fitted effect of over 35% in size
In short: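 Kinetic fluorescence (1 s intervals) of calcium-sensitive dye in human M1 CHO cells after compound addition; cells pre-incubated 18 h at 37 C/5% CO2 and dye-loaded 1 h.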

[16] = cAMP Responsive Elements (CRE) small molecule agonists, cell-based qHTS assay (AID 1963590)
In short: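 Test agents in DMSO were incubated 3 h at 37 C/5% CO2 with CRE-bla HEK 293T cells seeded 18 h earlier; LiveBLAzer B/G FRET substrate was added and read after 2 h at room temperature.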

[17] = cAMP Responsive Elements (CRE) small molecule antagonists, cell-based qHTS assay (AID 1963591; active = well fitted inhibition curve with a large enough effect in the signal ratio in the repeat runs, not every such curve was filed as active; the % refers to the signal ratio)
In short: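 Reporter line CRE-bla HEK 293T in dialyzed-FBS DMEM; cells preincubated 18 h, treated 3 h with compound plus NKH477 (0.25 uM final); LiveBLAzer FRET, 2 h RT.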

[18] = biological target: Beta-2 adrenergic receptor (Homo sapiens) (UniProt P07550); assay: Adrenergic beta2 receptor (ADRB2) small molecule antagonists, cell-based qHTS assay (AID 1963592); also: series mostly up to about 92 µM; nearly all actives have a fitted effect of over 50% in size
In short: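 Assay format: CHO-ADRB2 cells, 18-20hr seeding at 37C/5% CO2, then compound plus 1nM isoproterenol agonist mix for 0.5hr RT. Homogeneous time-resolved fluorescence cAMP detection after 1hr, expressed as 665/615 nm ratio.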

[19] = biological target: D(2) dopamine receptor (Homo sapiens) (UniProt P14416); assay: Dopamine D2 receptor (DRD2) small molecule agonists, cell-based qHTS assay (AID 1963594); also: nearly all actives have a fitted effect of over 35% in size
In short: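 HEK293 cells stably expressing DRD2 were cultured 24 h at 37 C, then given Ro20-1724 (0.1 mM final) and compounds for 10 min at room temperature. NKH477 (200nM) was then added for 30 min. cAMP was read by HTRF.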

[20] = biological target: D(2) dopamine receptor (Homo sapiens) (UniProt P14416); assay: Dopamine D2 receptor (DRD2) small molecule antagonists, cell-based qHTS assay (AID 1963595; active = well fitted inhibition curve with a large enough effect in the signal ratio in the repeat runs, with a control signal flat; the % refers to the signal ratio)
In short: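 Antagonist mode in DRD2-HEK293 cells: after compound addition with 0.1 mM Ro20-1724, cells received quinpirole (12 nM) and NKH477 (200 nM) for 30 min at room temperature; HTRF cAMP read after 1 h detection.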

Measured: Potency

Sequence of Beta-2 adrenergic receptor (Homo sapiens) (P07550 whole entry, looked up): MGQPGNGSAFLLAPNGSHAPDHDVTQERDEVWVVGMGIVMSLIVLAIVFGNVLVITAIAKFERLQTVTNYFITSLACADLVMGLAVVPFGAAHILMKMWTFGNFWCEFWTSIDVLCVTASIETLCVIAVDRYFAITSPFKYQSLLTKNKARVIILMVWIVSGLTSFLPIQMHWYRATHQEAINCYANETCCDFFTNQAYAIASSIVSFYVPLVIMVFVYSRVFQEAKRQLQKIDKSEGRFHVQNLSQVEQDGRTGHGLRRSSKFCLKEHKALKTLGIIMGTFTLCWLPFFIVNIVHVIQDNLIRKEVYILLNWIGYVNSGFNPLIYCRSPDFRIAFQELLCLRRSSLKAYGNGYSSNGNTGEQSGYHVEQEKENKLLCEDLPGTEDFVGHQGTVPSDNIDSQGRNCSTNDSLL
Sequence of KiSS-1 receptor (Homo sapiens) (Q969F8 whole entry, looked up): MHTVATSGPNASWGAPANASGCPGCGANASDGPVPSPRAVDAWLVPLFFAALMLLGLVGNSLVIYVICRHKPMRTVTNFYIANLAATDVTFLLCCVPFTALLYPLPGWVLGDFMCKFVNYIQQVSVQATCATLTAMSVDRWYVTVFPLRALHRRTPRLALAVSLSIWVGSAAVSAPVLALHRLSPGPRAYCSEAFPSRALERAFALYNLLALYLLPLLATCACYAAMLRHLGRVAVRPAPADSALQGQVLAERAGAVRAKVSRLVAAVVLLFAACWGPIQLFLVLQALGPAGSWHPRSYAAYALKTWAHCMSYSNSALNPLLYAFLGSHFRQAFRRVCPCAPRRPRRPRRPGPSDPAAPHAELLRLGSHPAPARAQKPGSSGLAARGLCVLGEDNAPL
Sequence of D(2) dopamine receptor (Homo sapiens) (P14416 whole entry, looked up): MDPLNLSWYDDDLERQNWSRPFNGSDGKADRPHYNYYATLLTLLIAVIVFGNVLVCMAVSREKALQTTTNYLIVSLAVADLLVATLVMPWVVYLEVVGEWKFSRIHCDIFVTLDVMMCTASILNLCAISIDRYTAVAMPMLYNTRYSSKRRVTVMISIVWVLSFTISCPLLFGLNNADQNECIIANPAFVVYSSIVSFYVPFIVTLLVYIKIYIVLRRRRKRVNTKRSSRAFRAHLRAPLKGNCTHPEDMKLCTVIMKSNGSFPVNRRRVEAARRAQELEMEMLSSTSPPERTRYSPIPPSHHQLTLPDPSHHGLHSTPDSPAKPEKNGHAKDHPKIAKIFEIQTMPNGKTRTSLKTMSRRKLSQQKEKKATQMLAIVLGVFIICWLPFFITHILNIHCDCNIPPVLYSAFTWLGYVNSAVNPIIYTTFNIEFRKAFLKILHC
Sequence of 5-hydroxytryptamine receptor 2A (Homo sapiens) (P28223 whole entry, looked up): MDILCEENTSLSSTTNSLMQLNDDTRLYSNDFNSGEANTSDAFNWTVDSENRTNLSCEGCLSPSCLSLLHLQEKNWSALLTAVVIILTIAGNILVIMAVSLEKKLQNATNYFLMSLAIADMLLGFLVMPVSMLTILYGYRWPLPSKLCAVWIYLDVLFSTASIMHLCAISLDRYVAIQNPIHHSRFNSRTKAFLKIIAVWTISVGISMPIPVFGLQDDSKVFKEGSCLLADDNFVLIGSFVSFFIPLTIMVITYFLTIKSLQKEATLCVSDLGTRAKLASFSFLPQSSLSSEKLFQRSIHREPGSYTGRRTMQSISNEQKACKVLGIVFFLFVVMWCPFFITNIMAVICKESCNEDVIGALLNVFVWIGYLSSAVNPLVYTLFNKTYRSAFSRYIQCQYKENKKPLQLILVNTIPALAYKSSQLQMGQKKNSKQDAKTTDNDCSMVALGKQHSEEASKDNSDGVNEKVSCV
Sequence of Muscarinic acetylcholine receptor M1 (Homo sapiens) (P11229 whole entry, looked up): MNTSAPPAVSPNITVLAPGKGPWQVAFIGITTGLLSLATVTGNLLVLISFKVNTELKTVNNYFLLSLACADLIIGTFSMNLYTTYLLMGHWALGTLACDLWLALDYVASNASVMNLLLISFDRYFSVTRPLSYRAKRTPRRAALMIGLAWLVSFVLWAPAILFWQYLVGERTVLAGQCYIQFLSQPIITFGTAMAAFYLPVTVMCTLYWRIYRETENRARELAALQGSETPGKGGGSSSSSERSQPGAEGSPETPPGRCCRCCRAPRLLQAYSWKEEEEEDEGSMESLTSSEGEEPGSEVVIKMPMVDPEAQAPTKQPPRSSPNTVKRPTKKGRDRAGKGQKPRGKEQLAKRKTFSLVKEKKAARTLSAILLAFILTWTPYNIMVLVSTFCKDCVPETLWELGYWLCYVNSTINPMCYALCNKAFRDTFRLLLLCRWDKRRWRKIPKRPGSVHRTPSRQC
Sequence of Gonadotropin-releasing hormone receptor (Homo sapiens) (P30968 whole entry, looked up): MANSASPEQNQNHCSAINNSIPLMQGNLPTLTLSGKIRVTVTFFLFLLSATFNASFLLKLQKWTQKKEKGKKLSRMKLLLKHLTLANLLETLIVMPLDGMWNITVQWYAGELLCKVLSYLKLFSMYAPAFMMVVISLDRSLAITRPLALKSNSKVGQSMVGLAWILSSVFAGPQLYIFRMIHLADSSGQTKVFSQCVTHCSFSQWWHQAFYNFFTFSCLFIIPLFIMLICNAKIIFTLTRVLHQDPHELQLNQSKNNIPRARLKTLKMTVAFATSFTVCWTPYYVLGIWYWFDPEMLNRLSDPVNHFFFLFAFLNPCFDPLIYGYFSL

CCCCCCOC(=O)CCCCC
inactive: all assays above

[Cl][Sc]([Cl])[Cl]
not listed: [19]
inactive: all other assays above

C=COCC1CCC(COC=C)CC1 (stereo not drawn)
inactive: all assays above

CO[C@@H]1[C@@H](OC(N)=O)[C@@H](O)[C@H](Oc2ccc3c(O)c(NC(=O)c4ccc(O)c(CC=C(C)C)c4)c(=O)oc3c2C)OC1(C)C
inactive: all assays above

CN1C(=O)CC(c2ccccc2)C1=O (stereo not drawn)
inactive: all assays above

CSSc1ccoc1C
inactive: all assays above

COC(=O)c1c(C)cc(O)c(C)c1O
not listed: [18]
inactive: all other assays above

CC1=C(CC=O)C(C)(C)CCC1
inactive: all assays above
